PubChem BioAssay (NCATS)
Records with an inconclusive call do not appear. Active and inactive are the calls of the source. Calls follow the shape of the dose curve; as a rule, active = well fitted curve in either direction with a large enough effect (not every such curve was filed as active); inconclusive = small, poorly fitted or top-dose-only effect, or another doubt; inactive = flat fitted curve, though single readings scatter.

Assay: NFAT Signaling Pathway (AID 444);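 also: carbachol stimulus at about its EC50 of 1 µM final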
Conditions: Jurkat NFAT-bla M1, carbachol, beta-lactamase ratio, 5 h; at 7.69 µM (top of the series) unless noted
How it was run: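 Read-out: CCF4 FRET ratio (460 nm/530 nm) after 1 h RT dye loading, used for %activity and AC50 from titration series. Cells: Jurkat NFAT-β-lactamase/M1 line, treated with compound plus 1 uM carbachol for 5 h, 37 °C.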
% is scaled to controls: 0 for no effect and ±100 for the full control effect.

Activity change, negative = inhibition, inactive:
COCCn1c(=O)c(-c2cccc(C#N)c2)nc2cnc(Oc3ccc(OC)cc3)nc21 7%
O=c1c(-c2ccccc2)nc2cncnc2n1-c1ccccc1 2.09%
CN(C)C(=O)c1ccc(-c2nccc(N(C)Cc3ccco3)n2)cc1 -2.09%
CS(=O)(=O)Nc1cccc(-c2cc(NCc3cccs3)ncn2)c1 -3.98%
COc1ccc(-c2nc3cnc(OC)nc3n(C)c2=O)cc1 -0.516%
c1ccc(CNc2ncncc2-c2cccnc2)cc1 -2.51%
CN(C)c1ncc2nc(-c3cccs3)c(=O)n(-c3ccccc3)c2n1 6.03%
Cn1c(=O)c(-c2ccc(Cl)cc2)nc2cnc(OCc3ccccc3)nc21 -7.07%
COc1cccc(Cn2c(=O)c(-c3ccc(Cl)cc3)nc3cnc(N4CCN(C)CC4)nc32)c1 23.1%
COc1cccc(Cn2c(=O)c(CCc3ccccc3)nc3cncnc32)c1 -7.87%
Cn1c(=O)c(-c2ccccc2)nc2cnc(Nc3ccccc3)nc21 -7.03%
COc1ncc2ncc(=O)n(C3CC3)c2n1 -8.58%
Cc1cnc(CNc2cc(-c3ccccc3C(F)(F)F)ncn2)cn1 10.7%
CN(C)C(=O)c1ccc(-c2cncnc2NCc2cccnc2)cc1 3.94%
COc1ncc2nc(-c3ccc(F)cc3)c(=O)n(CCc3ccccc3)c2n1 -8.98%
N#Cc1cccc(-c2nccc(-n3ccnc3)n2)c1 10.9%
